# In PubChem BioAssay AID1626 (SRMLSC, 2009):
# In all, about 220,000 compounds went through this assay and about 2,000 (0.91%) were called active. Inconclusive results (about 2%) are left out. A selection follows. Entries with a potency or affinity are not part of this list. A number with no mark means an inactive call. No stated cut-off is given here; in the data, inconclusive means inhibition above about 80% without an active follow-up result; inactive means below that; test concentration not stated here.
# Experiment: M. tuberculosis H37Rv growth inhibitors, H37Rv strain (AID 1626);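 further: bacteria incubated seven days before Alamar blue readout; 0% = bacteria only wells and 100% = bacteria with antibiotic wells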
# Conditions: active compounds read high, concentration not given here
row,Structure (SMILES),inhibition [%]
1,O=C(O)C1CCCCC1C(=O)Nc1ccc(F)c(F)c1 (stereo not given),0.5
2,Cc1ccc(NC(=O)C2CCCCC2C(=O)O)cc1C (stereo not given),1.55
3,COc1cc(/C=N/NC(N)=O)ccc1OCC(=O)N1C(C)CCCC1C (stereo not given),-1.38
4,CN(C)/C=N/c1ncc(C(=O)c2ccccc2)s1,-11.7
5,O=C(c1ccccc1)c1cc2ccccc2o1,1.99
6,Nc1nc(Nc2ccccc2)sc1C(=O)c1ccccc1,36.1
7,Cc1sc(N)c(C(=O)c2ccccc2)c1C,-10.3
8,COC(=O)CCCC1=CC2=C(c3ccccc3)C(=O)C(C)(OC(=O)C3CCCC3)C(=O)C2=CN1CCc1c[nH]c2ccccc12 (stereo not given),0.18
9,COc1ccc(-n2c(C)cc(C(=O)Cn3nnc4ccccc4c3=O)c2C)cc1,-8.34
10,Cc1ccc(CN(c2ccc(C(=O)N3CCc4ccccc4C3)cc2)S(C)(=O)=O)cc1,6.8
11,N#Cc1ccccc1Cn1cc(C(=O)c2cccs2)c2ccccc21,7.78
12,Nc1nc(Nc2cccc(F)c2)nc(NCCO)c1[N+](=O)[O-],7.19
13,CC1CCC(C(C)C)C(OC(=O)CSc2nccc(=O)[nH]2)C1 (stereo not given),-8.76
14,CC1CCC(C(C)C)C(OC(=O)COC(=O)c2cccn2C)C1 (stereo not given),-6.06
15,CC1CCC(C(C)C)C(OC(=O)COC(=O)c2ccc(N)cc2)C1 (stereo not given),68.7
16,CC1CCC(C(C)C)C(OC(=O)Cn2nnc3c(cnn3-c3ccccc3)c2=O)C1 (stereo not given),1.77
17,CC1CCC(C(C)C)C(OC(=O)COC(=O)c2ccccc2N)C1 (stereo not given),6.07
18,CC1CCC(C(C)C)C(OC(=O)COC(=O)c2ccc(=O)[nH]c2)C1 (stereo not given),-0.66
19,CCOc1ccc(CCNC(=O)Cn2cccc2C(=O)c2ccccc2C)cc1OCC,4.18
20,Cc1c(-c2n[nH]c(=S)n2-c2ccc(Br)cc2)nnn1-c1ccc(Cl)cc1,4.27

row,Structure (SMILES),inhibition [%]
1,CCOC(CNc1c([N+](=O)[O-])c(=O)n(C)c(=O)n1C)OCC,3.27
2,Cc1ccccc1NC(=O)OCc1cccnc1Sc1ccc(Cl)cc1,0.86
3,Cn1c(SCC(=O)O)nc2ccccc2c1=O,3.07
4,Cc1ccc(Sc2ccc(/C=C3/C(=O)NN(c4ccccc4)C3=O)o2)cc1,75.7
5,CN1C(=O)C(=Cc2ccc(Sc3ccccc3)o2)C(=O)N(C)C1=O,41
6,CCCCc1nnc(NC(=O)CN2C(=O)c3ccccc3C2=O)s1,0.96
7,CCOC(=O)COc1ccc(S(=O)(=O)N2CCN(c3ccc(F)cc3)CC2)cc1,8.22
8,CN1CCN(C(=O)/C(=C\c2cccc([N+](=O)[O-])c2)NC(=O)c2cccs2)CC1,-3.33
9,COc1ccc(CN(C(=O)c2ccc3c(c2)OCCO3)C(C(=O)NC2CCCCC2)c2ccc3ncccc3c2)cc1 (stereo not given),67.9
10,O=C(NC1CCCCC1)C(c1ccc2ncccc2c1)N(Cc1ccc2c(c1)OCO2)C(=O)c1cccs1 (stereo not given),8.94
11,O=C(NC1CCCCC1)C(c1ccc2ncccc2c1)N(Cc1ccccc1)C(=O)c1cccs1 (stereo not given),40.5
12,O=C(NC1CCCCC1)C(c1ccc2ncccc2c1)N(Cc1ccco1)C(=O)c1ccc2c(c1)OCCO2 (stereo not given),13.5
13,Cn1c(SCC(=O)N/N=C/c2cccnc2)nnc1-c1ccccc1,-5.36
14,Cc1ccc(C(=O)OCC(=O)NC(C)C)cc1S(=O)(=O)N1CCOCC1,-1.79
15,CN(Cc1ccccc1)S(=O)(=O)c1ccc(NC(=S)NC(=O)C(C)(C)C)cc1,9.18
16,COc1cc(CN2CCCC(C(=O)c3ccc4c5c(cccc35)CC4)C2)cc(OC)c1O (stereo not given),-1.67
17,CC(C)c1[nH]nc2c1C(c1ccco1)C(C#N)=C(N)O2 (stereo not given),-5.64
18,O=C1CC(C(=O)O)C2(CCCC2)O1 (stereo not given),9.23
19,Cc1ccc(N(CC(=O)NC2CCCC2)C(=O)CCCC(=O)Nc2ccccn2)cc1C,10
20,COc1cnc(-c2ccccn2)nc1NC(C)C,75.4

row,Structure (SMILES),inhibition [%]
1,Clc1ccccc1Sc1ccc(-c2ccccn2)s1,-5.02
2,COc1ccccc1Sc1nc(-c2ccccc2)ncc1OC,-2.36
3,O=C(O)c1cnc(-c2ccccc2)nc1Sc1ccccc1Cl,1.01
4,CC12CN3CC(C)(CN(C1)C3c1cccnc1)C2=O (stereo not given),-0.26
5,O=C(NC(=S)NCCN1CCOCC1)c1ccccc1,-16.1
6,CCOC(=O)C1CCCN(c2cc(NCCCO)c([N+](=O)[O-])c3nonc23)C1 (stereo not given),1.76
7,CCOC(=O)C1CCCN(C(=O)c2ccc([N+](=O)[O-])c(C)c2)C1 (stereo not given),-2.07
8,Cc1n[nH]c(=O)n1-c1ccc(OCc2ccccc2)cc1,-0.14
9,Cc1cc(-c2nnc(SCC(=O)c3ccc(F)cc3)o2)no1,3.52
10,CCN1CCN(c2nc(-c3ccccn3)nc3ccccc23)CC1,-2.25
11,c1ccc2c(N3CCCCCC3)nc(-c3ccncc3)nc2c1,37
12,c1ccc2c(N3CCOCC3)nc(-c3ccncc3)nc2c1,-3.11
13,Fc1ccccc1-c1nc(N2CCCCC2)c2ccccc2n1,7.2
14,c1cncc(-c2nc(N3CCOCC3)c3ccccc3n2)c1,-2.03
15,CN1CCN(c2nc(-c3ccccn3)nc3ccccc23)CC1,10.9
16,CCn1cc(C(=O)N2CCN(c3ccc([N+](=O)[O-])cc3)CC2)c(=O)c2ccc(C)nc21,6.57
17,O=S(=O)(O)c1nc2ccccc2[nH]1,-0.16
18,Cc1cc(=O)[nH]c(N/N=C/c2cc(C)n(-c3ccccc3)c2C)n1,-2.65
19,S=C(Nc1ccc(Cl)cc1)NC1CC2CCCC(C1)N2C1CC1 (stereo not given),-1.32
20,Cc1ccc(-n2c(C(C)n3nc(C)c([N+](=O)[O-])c3C)n[nH]c2=S)cc1 (stereo not given),3.01
